The structures appear in SMILES notation. Several values for one entry are separate records, joined by “and”; a condition that tells them apart may be missing. Identical values can stand only once. Results filed as inconclusive are left out. Entries that show only a call come without a potency. Activity calls are given as the source filed them. Calls come from the whole dose curve.
Potency is the fitted concentration of half-maximal effect.

Sequence of Beta-2 adrenergic receptor (Homo sapiens) (P07550 whole entry, looked up): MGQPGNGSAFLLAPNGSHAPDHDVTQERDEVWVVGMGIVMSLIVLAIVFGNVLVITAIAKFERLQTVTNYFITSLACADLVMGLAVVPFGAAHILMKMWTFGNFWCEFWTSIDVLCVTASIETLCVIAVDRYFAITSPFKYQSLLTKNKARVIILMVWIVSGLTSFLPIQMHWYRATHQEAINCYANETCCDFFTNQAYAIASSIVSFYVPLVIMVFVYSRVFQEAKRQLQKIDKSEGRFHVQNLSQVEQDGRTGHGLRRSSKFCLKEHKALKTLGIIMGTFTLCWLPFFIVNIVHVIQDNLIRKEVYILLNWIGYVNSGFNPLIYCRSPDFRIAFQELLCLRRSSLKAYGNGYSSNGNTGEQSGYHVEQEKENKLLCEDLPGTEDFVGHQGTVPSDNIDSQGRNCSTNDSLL

This assay addresses Beta-2 adrenergic receptor (Homo sapiens) (UniProt P07550). The assay can be described thus: Adrenergic beta2 receptor (ADRB2) small molecule agonists, cell-based qHTS assay (AID 1963593). The settings on record: CHO-ADRB2 cells, cAMP HTRF, 30 min; series mostly up to 92.4 µM. The text has this: National Center for Advancing Translational Sciences [NCATS]
Division of Preclinical Innovation [DPI]
U.S. Environmental Protection Agency [EPA]
National Institutes of Environmental Health Sciences [NIEHS]
National Toxicology Program [NTP]
U.S. Food and Drug Administration [FDA]
Beta adrenergic receptors (Beta-ARs) belong to the G-protein coupled receptor (GPCR) superfamily, includes three subtypes - beta1, beta2, and beta3. Beta1-AR is the predominant receptor subtype expressed in the heart, and beta2-AR is expressed in the kidney, lung, blood vessel and in the heart, and beta3 is found in the adipocytes. Beta1 and 2 ARs couple to Gs protein and elevate cyclic adenosine mono phosphate (cAMP), which activates protein kinase A and leads to the downstream signaling responsible for the physiological actions. Beta-AR agonists or antagonists are the most prescribed therapeutic agents for heart failure and asthma, and these were one of the first target receptors for the rational drug design. Tox21 10K compound library was screened using the cAMP-Gs dynamic assay (Cisbio Bioassays, Shelton, CT) to identify agonists/antagonists of the Gs-coupled human adrenergic, beta2 receptor (ADRB2) in the CHO-ADRB2 cell line (Codex BioSolutions, Inc. Gaithersburg, MD), which stably over-expresses ADRB2. The principle of cAMP-Gs dynamic assay is based on HTRF technology, which facilitates the fluorescence resonance energy transfer (FRET) between donor Europium cryptate and acceptor d2-labeled cAMP. The cAMP generated within cells competes with the red acceptor, d2-labled cAMP, for binding to the monoclonal anti-cAMP-cryptate (Europium donor). An increase in intracellular cAMP leads to the disruption of FRET signal, and the signal is inversely proportional to the cAMP concentration. Isoproterenol HCl (Sigma-Aldrich, St. Louis, MO) was used as a positive control in the screening.
Tox21 Assay Protocol Summary:
CHO-ADRB2 cells were dispensed at 1,000/well in 4uL assay medium into white/solid 1536-well plates (Greiner Bio-One North America Inc., Monroe, NC) using a Multidrop Combi dispenser (ThermoFisher Scientific, Waltham, MA). The assay plates were incubated at 37C and 5% CO2 for an overnight (18-20hr). Then positive control and test compounds dissolved in DMSO were transferred to the assay plates at 23nL using a Pintool station (Wako, San Diego, CA). Following the compound and positive control transfer, 1uL stimulation mix containing 100uM IBMX and 25uM Ro-20-1724 was added to each well of the assay plates using BioRAPTR Flying Reagent Dispenser (FRD, Beckman Coulter, Brea, CA). The assay plates were incubated at room temperature for 0.5hr. Then 2.5ul each d2-labled cAMP and anti-cAMP-cryptate solutions were added separately to each well of the assay plates using an FRD and the assay plates were incubated at room temperature for 1hr.
(qHTS replaces the single test concentration by a dilution series.)
As for `ClC/C=C\CCl`, the Potency entry was “inactive”. In the case of `C=CC(C)(CCC=C(C)C)OC=O` (stereo not given) it was “inactive”; in that of `CC(=O)N1C[C@H](O)C[C@H]1C(=O)O`, “inactive”. Next, `COC(=O)OC`: “inactive”; `C/C=C/C(=O)C1=C(C)C=CCC1(C)C`: “inactive”. Consider `O=C1c2ccccc2CCc2ccccc21`, for which the Potency result was “inactive”. On to `CC(=O)Nc1ccc(N=Nc2cc(C)ccc2O)cc1`, for which the Potency result is “inactive”. In the case of `C=C(C)[C@H]1CC=C(C)CC1` it was “inactive”; in that of `C=CC(=O)OCC(CO)(COC(=O)C=C)COC(=O)C=C`, 6.88 µM (active) and 19.3 µM (active); in that of `O=C1Cc2cc(Cl)ccc2N1`, “inactive”. In the case of `CC(C)CCCCCOC(=O)CCS` it was “inactive”; in that of `OC[C@H]1O[C@@H](O[C@H]2[C@H](O)[C@@H](O)[C@H](O)O[C@@H]2CO)[C@H](O)[C@@H](O)[C@H]1O`, “inactive”.

On to `CCn1cc(C(=O)O)c(=O)c2cc3c(cc21)OCO3`, for which the Potency entry is “inactive”. In the case of `CN(C)Cc1ccccc1O`, the Potency result is “inactive”. Next, `COC(=O)Nc1ccc(Cl)c(Cl)c1`: “inactive”; `CCc1c(Br)c(Br)c(Br)c(Br)c1Br`: “inactive”; `CC(C)COC(=O)c1ccc(N)cc1`: “inactive”.

For `CC(C)C1CCC(O)CC1` (stereo not given), the Potency result was “inactive”. Take `Cc1ccc(N(C)C)cc1`: the Potency result was “inactive”.

As for `O=Cc1ccccc1C=O`, the Potency was 43.3 µM (active).

For `CCC(C)(C)C1CCC(=O)CC1`, the Potency entry is “inactive”. In the case of `CCCCCCCCS(=O)(=O)Cl` it was “inactive”. For `CCCC(=O)OCc1ccccc1`, the Potency entry was “inactive”. Regarding `OC/C=C/CO`, the Potency entry is “inactive”. In the case of `O=C(O)c1cc(=O)[nH]c(=O)[nH]1` it was “inactive”; in that of `Nc1cc(-c2ccncc2)c[nH]c1=O`, “inactive”; in that of `CC(=O)S[C@H](C(=O)N[C@H]1Cc2ccccc2[C@H]2CCC[C@@H](C(=O)O)N2C1=O)C(C)C`, “inactive”.

For the molecule `CCOc1ccccc1OCC`, the Potency entry was “inactive”. Next, `C=CCOC(=O)CCCCCC`: “inactive”; `CCCCC(CC)COP(=O)(OCC(CC)CCCC)OCC(CC)CCCC` (stereo not given): “inactive”; `C1CCC(SSC2CCCCC2)CC1`: “inactive”.

Consider `CC1(C)[C@H]2CC[C@]1(C)[C@H](O)C2`, for which the Potency result was “inactive”. On to `C=CCOC(=O)CCCCCCCC`, for which the Potency result was “inactive”. Consider `C[C@]12CC[C@H]3[C@@H](CCC4=CC(=O)CC[C@@]43C)[C@@H]1CC[C@@H]2C(=O)CO`, for which the Potency result is “inactive”.

Take `COC(=O)CCC(=O)O`: the Potency result was “inactive”. For `O=Cc1ccc(C(=O)O)cc1`, the Potency entry is “inactive”. `CCCCCCS`: the Potency result was “inactive”. With `CC1=C(C=O)C(C)(C)CC=C1`, the Potency result was “inactive”. Consider `CC(C)C(=O)c1c(C(C)C)nn2ccccc12`, for which the Potency entry was “inactive”.

With `CC(=O)Nc1ncc([N+](=O)[O-])s1`, the Potency result is “inactive”.

The values are drawn from PubChem BioAssay (Tox21).
